We go through 4 compounds from PubChem BioAssay AID1014 (NMMLSC, 2008).

The source made the active and inactive calls. Rule as the data show it: active = inhibition of mean fluorescence above about 33%; inactive = the rest.

This experiment can be described thus: quorum sensing inhibitors in bacterial reporter, SAR follow-up, flow cytometry, SAR analogs (AID 1014).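 Also: Staphylococcus aureus RN6390 with RNAIII-GFP reporter stimulated by AIP; bacteria incubated with compound for 3 hours at 37 °C.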 Conditions: at 20 µM, stronger effect = higher value; inhibition of percent positive cells: flow cytometry fluorescence, measured here: percent reporter-positive cells. A general note: Flow cytometry measures light scatter and fluorescence of single cells or particles in a stream.
With `O=C(NCC(c1cccnc1)N1CCN(c2ccc(F)cc2)CC1)c1ccc(F)cc1` (stereo not drawn), the inhibition of mean fluorescence was -11.6% (inactive) and the inhibition of percent positive cells is -0.2%.

Consider `Cc1ccccc1C(=O)N1CCC(C(=O)Nc2ccc3c(c2)OCO3)CC1`, for which the inhibition of mean fluorescence was -8.8% (inactive) and the inhibition of percent positive cells was -0.4%.

Regarding `O=C1CS/C(=N\C(=O)N2c3ccccc3Sc3ccccc32)N1`, the inhibition of percent positive cells was determined as 52.4% and the inhibition of mean fluorescence is 91.4% (active).

Turning to `Cc1cc(C)cc(Nc2c(F)c(F)c(F)c(F)c2C(=O)O)c1`, the inhibition of percent positive cells was -0.2% and the inhibition of mean fluorescence was 14% (inactive).
